# Laboratory results: PMC7826789 (International Journal of Molecular Sciences, 2021)
# Assays:
# Conditions in all cases: Compound Concentration (nM):1000
# LRRK2 = tested on: LRRK2
# LTK = tested on: LTK
# LYN = tested on: LYN
# LZK = tested on: T1, LZK
# T1 construct: gene MAP3K13
# MAK = tested on: MAK
# MAP3K15 = tested on: MAP3K15
# MAP3K1 = tested on: MAP3K1
# MAP3K2 = tested on: MAP3K2
# MAP3K3 = tested on: MAP3K3
# MAP3K4 = tested on: MAP3K4
# MAP4K2 = tested on: MAP4K2
# MAP4K3 = tested on: MAP4K3
# MAP4K4 = tested on: MAP4K4
# MAP4K5 = tested on: MAP4K5
# MAPKAPK2 = tested on: MAPKAPK2
# MAPKAPK5 = tested on: MAPKAPK5
# MARK1 = tested on: MARK1
# MARK2 = tested on: MARK2
# MARK3 = tested on: MARK3
# MARK4 = tested on: MARK4
# 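Also: KINOMEscan scanMAX binding as percent activity remaining versus control; lower means stronger binding.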
Structure (SMILES),Percent Control (LRRK2) [%],Percent Control (LTK) [%],Percent Control (LYN) [%],Percent Control (LZK) [%],Percent Control (MAK) [%],Percent Control (MAP3K15) [%],Percent Control (MAP3K1) [%],Percent Control (MAP3K2) [%],Percent Control (MAP3K3) [%],Percent Control (MAP3K4) [%],Percent Control (MAP4K2) [%],Percent Control (MAP4K3) [%],Percent Control (MAP4K4) [%],Percent Control (MAP4K5) [%],Percent Control (MAPKAPK2) [%],Percent Control (MAPKAPK5) [%],Percent Control (MARK1) [%],Percent Control (MARK2) [%],Percent Control (MARK3) [%],Percent Control (MARK4) [%]
CC1=C(C(=O)Nc2ccc3[nH]ncc3c2)C(c2ccc3ccccc3c2)CC(=O)N1 (centres unmarked) [GSK270822A],100,100,66,72,100,73,68,60,84,100,100,90,79,93,97,96,91,95,100,76
COC(=O)Nc1nc2ccc(Oc3ccc(NC(=O)Nc4cc(C(F)(F)F)ccc4F)cc3)cc2s1.Cl [GW693917A],39,18,19,78,100,100,53,92,79,80,78,100,57,71,94,78,100,78,73,99
NS(=O)(=O)c1ccc(N/N=C2\C(=O)Nc3ccc(Cl)cc32)cc1 [GW280670X],72,100,90,100,100,100,63,100,100,100,90,94,99,100,100,100,100,100,100,94
C/C(Nc1ccc(S(N)(=O)=O)cc1)=C1/C(=O)Nc2ccccc21 [GW335962X],55,78,87,97,98,93,62,53,55,100,49,67,89,100,100,100,83,72,96,87
CC1=C(C(=O)Nc2ccc3[nH]ncc3c2)C(c2ccc(Cl)c(Cl)c2)CC(=O)N1 (centres unmarked) [GSK299115A],96,84,100,79,100,84,76,85,85,100,79,79,73,75,96,100,100,100,78,100
CCn1c(-c2nonc2N)nc2c(C#CC(C)(C)O)nc(OCCNC)cc21.Cl [GSK949675],100,100,100,91,100,100,100,6.9,28,100,84,100,95,57,100,100,100,90,100,100
O=C1Nc2ccc(C(=O)c3ccco3)cc2C1=Cc1cc(Cl)c(O)c(Cl)c1 [GW406108X],13,93,86,94,100,90,63,96,78,100,90,100,50,99,100,100,63,75,100,100
COc1cc2ncnc(Nc3ccc4c(cnn4Cc4ccccc4)c3)c2cc1OC.Cl [GW282449A],100,46,46,100,100,98,84,100,100,100,93,95,100,88,72,88,100,100,100,100
CCc1ccc(Oc2nccc(-c3c(-c4ccc(F)cc4)ncn3C3CCNCC3)n2)cc1 [SB-242719],100,95,100,95,100,91,67,98,66,93,40,87,69,53,91,96,69,77,61,100
COc1cccc(-c2c[nH]c3c(N/N=C/c4ccncc4)ncnc23)c1 [GW814408X],100,98,50,93,100,100,92,65,57,100,78,93,65,68,100,100,89,100,100,99
